Experiment [1] deals with Wnt5a (protein binding on small-molecule microarray). Nature of the experiment: small molecules binding Wnt5a protein – biophysical, small-molecule microarray, 635/667 nm fluorescence, primary screen (AID 1142).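 Also: fluorescence read at 667 nm with signal to noise per printed feature.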 The following applies: 635 nm fluorescence, higher = more signal.
A short description of experiment [2]: ATP-based viability of Huh7 replicon cells – cell-based, CellTiter-Glo luminescence, basal, 48 h, cytotoxicity control for HCV replication inhibitor project, primary screen (AID 1143).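 Also: Huh7 hepatoma cells carrying a hepatitis C replication reporter with no stimulus; test concentration not given here.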 The following applies: higher = more signal, called active from +8 up or from −8 down. A general note: Replicon systems follow genome replication, usually without infectious particles.

The nature of experiment [3]: Pseudomonas biofilm growth suppression – PAO1 strain, BacTiter-Glo luminescence, LB-PBS, primary screen (AID 1144). As to conditions: P. aeruginosa PAO1 biofilm, 12 h, higher = more signal.
Experiment [4] can be described thus: basal CRE-LacZ reporter activity in PC12 – cell-based, unstimulated, primary screen (AID 1145). As to conditions: no forskolin, luminescence, 4.5 h, higher = more signal, called active from +8 up or from −8 down.
Experiment [5] can be described thus: forskolin-driven CRE-LacZ activity in PC12 – cell-based, CRE-LacZ reporter, forskolin-stimulated, primary screen (AID 1146).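 Also: PC12 cells with 6xCRE LacZ reporter stimulated by forskolin 10 µM; beta-galactosidase reporter signal reflecting CREB driven transcription.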 The following applies: luminescence, 4.5 h, higher = more signal, called active from +8 up or from −8 down.
Experiment [6] deals with Streptavidin (Streptomyces avidinii) (UniProt P22629). Nature of the experiment: compounds binding control protein streptavidin – biophysical, small-molecule microarray, 635/667 nm fluorescence, artefact control for SMM compound annotation, primary screen (AID 1147).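 Also: signal reflects streptavidin binding to arrayed compounds as a control protein.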 The following applies: higher = more signal.
The nature of experiment [7]: probe aInhba binding on compound microarray – biochemical, small-molecule microarray, 635/667 nm fluorescence, primary screen (AID 1148).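 Also: score merges 667nm spot fluorescence with signal-to-noise for antibody binding to printed compounds.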 As to conditions: higher = more signal.
For experiment [8], the target named is Torsin-1A (Homo sapiens) (UniProt O14656). Nature of the experiment: TOR1A wild-type binding on microarray – cell lysate, small-molecule microarray, lysate, 635/667 nm, primary screen (AID 1149). The following applies: COS7 hTOR1A-WT lysate, 635 nm fluorescence, higher = more signal.
Experiment [9] shares this target. Briefly: torsin A mutant lysate binding on microarrays – cell lysate, small-molecule microarray, COS7 lysate, 635/667 nm fluorescence, primary screen (AID 1150).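 Also: score pools 667 nm emission and signal to noise measuring lysate protein binding.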 The following applies: COS7 hTOR1A mutant lysate, 635 nm fluorescence, higher = more signal.
For experiment [10], the system named is Sonic hedgehog protein (Shh). Briefly: Sonic hedgehog microarray binding compounds – biochemical, small-molecule microarray, 635/667 nm fluorescence, primary screen (AID 1151).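 Also: Shh protein binding to compounds spotted on small-molecule microarray slides; score combines spot fluorescence intensity with signal-to-noise across triplicate slides.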 The following applies: 635 nm fluorescence, higher = more signal.

The source made the active and inactive calls. Unless noted, no rule for the calls is given here.

Here are results for 13 compounds from PubChem BioAssay.

Chain of Torsin-1A (Homo sapiens) (O14656 whole entry, looked up): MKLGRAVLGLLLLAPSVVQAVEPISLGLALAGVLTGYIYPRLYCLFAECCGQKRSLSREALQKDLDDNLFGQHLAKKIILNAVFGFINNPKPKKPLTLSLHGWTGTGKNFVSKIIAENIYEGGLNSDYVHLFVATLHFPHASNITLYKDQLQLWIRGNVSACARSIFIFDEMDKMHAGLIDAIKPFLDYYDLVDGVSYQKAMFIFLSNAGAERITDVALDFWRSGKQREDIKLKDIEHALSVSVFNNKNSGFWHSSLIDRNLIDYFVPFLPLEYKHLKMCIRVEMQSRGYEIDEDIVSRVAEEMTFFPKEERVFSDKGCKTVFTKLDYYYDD
Chain of Streptavidin (Streptomyces avidinii) (P22629 whole entry, looked up): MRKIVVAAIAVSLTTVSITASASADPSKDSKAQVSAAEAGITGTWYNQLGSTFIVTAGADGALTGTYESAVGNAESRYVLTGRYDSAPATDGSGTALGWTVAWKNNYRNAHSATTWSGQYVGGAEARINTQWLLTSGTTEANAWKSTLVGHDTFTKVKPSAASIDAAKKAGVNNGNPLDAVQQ

Regarding `C=CC(=C)C1=CCO[C@@H]1[C@H]1CCCN1S(=O)(=O)c1ccccc1[N+](=O)[O-]`, the composite z-score in [1] is 0.224; in experiment [6], 0.909; in experiment [7], -0.0221; in experiment [8], 0.343; in [9], 0.136; in experiment [10] it was 1.84. Moreover, the z-score was -0.169 (inactive) in experiment [2], -0.484 (inactive) in experiment [3], 0.124 (inactive) in experiment [4] and 0.619 (inactive) in experiment [5].
In the case of `CCOC(=O)C1=C[C@@H](CC)N(S(=O)(=O)c2ccc(C)cc2)[C@H]1c1ccccc1`, the composite z-score was 0.214 in experiment [1]; 1.09 in experiment [6]; 0.226 in [7]; 0.391 in experiment [8]; 0.637 in [9]; 0.0552 in experiment [10]. For the same compound, the z-score in [2] is -3.47 (inactive); in experiment [3] it was -0.0903 (inactive); in experiment [4], 0.22 (inactive); in [5], -0.55 (inactive).
For the compound `O=C1C2C=CC(C(O)c3ccc(B(O)O)cc3)N(Nc3ccccc3)C2C(=O)N1c1ccccc1` (stereo not given), the composite z-score is -0.0341 in experiment [1]; 0.471 in experiment [6]; -0.0797 in experiment [7]; -0.138 in experiment [8]; -0.724 in [9]; -0.661 in [10]. For the same compound, the z-score was -2.7 (inactive) in [2], -1.06 (inactive) in experiment [3], 0.24 (inactive) in experiment [4] and 1.11 (inactive) in experiment [5].
For the compound `O=C1O[C@@H](c2ccccc2)[C@@H](c2ccccc2)N2[C@@H](c3ccc(OCCO)cc3)[C@]3(C(=O)Nc4ccccc43)[C@@H](C(=O)Nc3nc4ccccc4s3)[C@H]12`, the composite z-score came to 0.441 in experiment [1]; 1.17 in [6]; 0.289 in experiment [7]; 1.05 in [8]; 1.11 in experiment [9]; 1.75 in [10]. The z-score in [2] was -3.3 (inactive); in experiment [3] it was -1.78 (inactive); in experiment [4] it was 0.362 (inactive); in [5] it was -0.278 (inactive).
For the compound `Cc1ccc(F)cc1S(=O)(=O)N[C@@H]1CCN(Cc2ccc(-c3ccccc3)cc2)C1`, the composite z-score in [1] is 0.116; in experiment [6] it was -0.164; in experiment [7], -0.128; in experiment [8] it was 0.606; in [9] it was 0.743; in experiment [10], 0.98. The z-score in [2] is -6.41 (inactive); in experiment [3], 0.00325 (inactive); in [4] it was 6.48 (inactive); in experiment [5] it was 0.959 (inactive).
Turning to `CCCCCN1CC=CC23O[C@@H]4/C=C\CCCOC(=O)C4[C@H]2C(=O)N(CCCCCCO)[C@@H]3C1=O` (stereo not given in full), the composite z-score in experiment [1] is -0.686; in [6] it was -1.21; in experiment [7], -0.128; in [8], 0.61; in experiment [9], 0.474; in experiment [10] it was 0.124. In addition, the z-score in [2] is -1.95 (inactive); in [3], -2.51 (inactive); in experiment [4] it was -1.44 (inactive); in [5], -0.43 (inactive).
For `COC(=O)[C@@]1(Cc2ccc(OC)cc2)[C@H]2c3cc(C(=O)N4CCCC4)n(Cc4ccccn4)c3C[C@H]2CN1C(=O)c1ccccc1`, the composite z-score was 0.782 in experiment [1]; 0.523 in [6]; 1.1 in experiment [7]; -0.367 in experiment [8]; 1.05 in experiment [9]; -0.622 in experiment [10]. In addition, the z-score in experiment [2] was -1.47 (inactive); in experiment [3] it was 0.621 (inactive); in experiment [4] it was 0.201 (inactive); in [5], 1.03 (inactive).
As for `CC(C)C(=C=CC[C@H](O)c1cccc(OCCO)c1)C[C@H](O)COCc1ccccc1`, the composite z-score in experiment [1] was 0.148; in experiment [6], 1.24; in experiment [7], 0.167; in experiment [8], 1.03; in experiment [9], 0.33; in experiment [10], 2.09. For the same compound, the z-score in experiment [2] is -0.33 (inactive); in experiment [3] it was -0.457 (inactive); in experiment [4] it was 1.82 (inactive); in [5], 0.526 (inactive).
As to `C=CCC(OC(C)=O)[C@@H]1[C@@H](N(Cc2ccc(-c3cccc(C(F)(F)F)c3)o2)C(=O)c2ccc(C)cc2)c2cc(OCCCO)ccc2N1C(=O)c1ccc(-c2ccccc2)cc1` (stereo not given in full), the composite z-score is 0.0167 in experiment [1]; 0.535 in experiment [6]; 0.0154 in [7]; -0.245 in experiment [8]; -0.141 in experiment [9]; 1.32 in [10]. In addition, the z-score in experiment [2] is 0.224 (inactive); in experiment [3], -0.747 (inactive); in [4] it was -0.463 (inactive); in experiment [5] it was -0.183 (inactive).
With `COc1ccccc1CN1C(=O)c2ccccc2[C@@H](C(=O)NCCN2CCOCC2)[C@@H]1c1ccc(CO)cc1`, the composite z-score in experiment [1] is 0.274; in experiment [6], 0.156; in experiment [7], -0.13; in experiment [8] it was 0.52; in experiment [9], 0.767; in experiment [10], 0.197. Moreover, the z-score in [2] is -0.916 (inactive); in experiment [3] it was -1.04 (inactive); in experiment [4], 0.001 (inactive); in [5] it was -1.09 (inactive).
For the compound `O=C1O[C@@H](c2ccccc2)[C@@H](c2ccccc2)N2[C@@H](c3ccc(O)cc3)[C@]3(C(=O)Nc4ccc(C#CC5=CCCCC5)cc43)[C@@H](C(=O)O)[C@H]12`, the composite z-score in experiment [1] was determined as 0.942; in experiment [6], 1.75; in experiment [7] it was 0.198; in [8], 0.198; in [9], 0.637; in experiment [10], 0.146. Moreover, the z-score in experiment [2] is -2.52 (inactive); in experiment [3], -2.85 (inactive); in [4] it was -0.0515 (inactive); in experiment [5], -1.12 (inactive).
With `C[C@]1(C(=O)NCc2ccccc2)c2ccccc2C(=O)N(Cc2cc(F)cc(C(F)(F)F)c2)[C@H]1c1ccc(CO)cc1`, the composite z-score was -0.0261 in experiment [1]; -0.859 in experiment [6]; 0.13 in experiment [7]; -0.956 in [8]; -1.47 in experiment [9]; -0.436 in experiment [10]. Moreover, the z-score in experiment [2] was -1.8 (inactive); in experiment [3], -0.255 (inactive); in experiment [4], 0.0909 (inactive); in [5], -0.323 (inactive).
In the case of `COc1ccc([Si](C)(C)[C@H]2[C@H](CCn3cc(CCO)nn3)O[C@@]3(C(=O)N(Cc4ccc(N5CCOC5=O)cc4)c4ccccc43)[C@@H]2C)cc1`, the composite z-score in experiment [1] was -0.0483; in [6], -0.0903; in experiment [7], -0.0044; in experiment [8], 0.676; in experiment [9], 0.806; in experiment [10], 1.59. Further, the z-score in experiment [2] was -4.12 (inactive); in experiment [3], 9e-05 (inactive); in [4] it was 0.469 (inactive); in [5] it was -2.21 (inactive).
